Screening data as filed in PubChem BioAssay.
Compounds with a hit are over-represented: about 5.7% of the library has one in this group of screens.
PI4K2A block = qHTS for small molecular inhibitors of PI4K2A; Phosphatidylinositol 4-kinase type 2-alpha (Homo sapiens), Q9BTU6; purified PI4K2A, ADP-Glo luminescence, 1 h; active compounds read low; activity change, negative = inhibition, % at 76.9 µM; 0.13% of 420,000 active; AID 1346378, 2018; in the data active = activity change below about -50%; inconclusive = mostly about -30% to -49%;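 also: -100% = wells without enzyme as full effect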
Target sequence (Q9BTU6 whole entry, looked up): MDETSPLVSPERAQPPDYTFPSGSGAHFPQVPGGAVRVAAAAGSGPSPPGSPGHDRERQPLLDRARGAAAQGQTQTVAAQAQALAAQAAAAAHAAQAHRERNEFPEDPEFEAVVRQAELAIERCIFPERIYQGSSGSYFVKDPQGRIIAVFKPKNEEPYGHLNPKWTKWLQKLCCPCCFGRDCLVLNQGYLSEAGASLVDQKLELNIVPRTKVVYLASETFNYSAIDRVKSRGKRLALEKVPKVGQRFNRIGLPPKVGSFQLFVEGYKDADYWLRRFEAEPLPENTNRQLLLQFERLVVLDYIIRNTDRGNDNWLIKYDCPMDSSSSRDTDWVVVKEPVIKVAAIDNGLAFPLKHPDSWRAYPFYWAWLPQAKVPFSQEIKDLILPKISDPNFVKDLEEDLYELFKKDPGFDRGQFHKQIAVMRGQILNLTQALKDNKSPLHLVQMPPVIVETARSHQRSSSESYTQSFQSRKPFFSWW
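ADP-Glo luminescence measured ADP generated by PI4K2A enzyme (4 ug/mL before mixing) with 1.2 mM PI substrate (pre-mix) and 300 microM ATP (pre-mix). Tris pH7.5 buffer with MgCl2, Triton X-100; 1 h reaction at ambient temperature.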
A549 tox = Nrf2 qHTS screen for inhibitors: counterscreen for cytotoxicity; 0.16% of 390,000 active; Potency, µM (titrated, usually from 46 µM), inactives show at the highest dose activity change, negative = cytotoxicity, hits mostly inhibitors; A549 ARE-Fluc cells, CellTiter-Fluor viability, 18-24 h; AID 504648, 2011; also: potency is read from the fitted curve at half-maximal effect
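A549 ARE-Fluc cells in 5% FBS OPTI-MEM, 5000 cells/well, rested 2 h then exposed to compounds in concentration-response for 18-24 h at 37 °C. Viability by CellTiter-Fluor fluorescence (Ex 405/Em 525) after 30 min; luciferase luminescence (BugLite, 15 min, RT) read afterwards.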
KB-V1 cytotox = qHTS assay for MDR1-selective chemotherapeutics: Primary screen using the drug-selected MDR subline cells KB-V1. 3.4% of 400,000 active. AID 1347076, 2019. KB-V1 MDR cells viability, CellTiter-Glo, 72 h. Potency, µM (titrated, usually from 46.1 µM), actives largely listed as cytotoxic; also: potency is read from the fitted curve at half-maximal effect; nearly all actives have a fitted effect of over 60% in size
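Potencies derive from concentration-effect curves fitted to normalized luminescence (CellTiter-Glo) of KB-V1 cells treated for 72 h at 37 degrees C in phenol-red-free DMEM containing 10% FBS.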
Nrf2 block = Nrf2 qHTS screen for inhibitors; 2.1% of 360,000 active; A549 ARE-Fluc reporter, luciferase luminescence, 18-24 h; Potency, µM (top dose mostly 46 µM), inactives show at the highest dose activity change, negative = inhibition, usual class: inhibitors; AID 504444, 2011; also: potency is read from the fitted curve at half-maximal effect; nearly all actives have a fitted effect of over 60% in size
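Nrf2 activity is the BugLite luminescence, read 15 min after reagent at room temperature, following CellTiter-Fluor cytotoxicity readout (30 min, 37C). Compound titrations were applied for 18-24 h to 5000 A549 ARE_Fluc cells/well in 5% FBS OPTI-MEM.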
Giardia kill = Small Molecules that selectively kill Giardia lamblia: qHTS; Giardia lamblia trophozoite viability; activity change, % at 7.66 µM, hits read low; 0.15% of 340,000 active; AID 540267, 2011; in the data active = activity change below about -80%; inconclusive = between about -30% and that limit;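 also: parasites exposed to compound for two days anaerobically before the ATP read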
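Each well holds 100 Giardia trophozoites and compound. After two days (48 hrs) at 37 deg C in anaerobic conditions, ATP is quantified by luminescence.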
KB-3-1 tox = qHTS assay for MDR1-selective chemotherapeutics: Primary screen using the parental adenocarcinoma cell KB-3-1; KB-3-1 viability, CellTiter-Glo ATP luminescence, 72 h; Potency, µM (titrated, usually from 46.1 µM), usual class: cytotoxic; 1.4% of 400,000 active; AID 1347075, 2019; also: potency is read from the fitted curve at half-maximal effect; nearly all actives have a fitted effect of over 60% in size
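Using CellTiter-Glo luminescence, growth of non-resistant KB-3-1 adenocarcinoma cells is assessed 72 h after pin-tool compound addition at 37 °C. Normalized responses across the concentration series yield fitted curves.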
Starred values were filed as active, the others as inactive; i = inactive; ? = inconclusive; / = not tested or not shown; ! = a repeat was not active. Unless noted, calls follow the shape of the dose curve; as a rule, active = well fitted curve in the direction sought with a large enough effect; inconclusive = small, poorly fitted or top-dose-only effect, or another doubt; inactive = no such curve, though single readings can be large; an effect the other way counts as inactive or inconclusive. Unless noted, % is scaled to controls: 0 for no effect and ±100 for the full control effect.

SMILES	PI4K2A block	A549 tox	KB-V1 cytotox	Nrf2 block	Giardia kill	KB-3-1 tox
CC(C)c1cc(C(C)C)c(S(=O)(=O)N2CCC(C(=O)NCc3cccs3)CC2)c(C(C)C)c1	4.3	/	/	/	/	/
CCOC(=O)[C@@]12CCCC3=C1N(CCC3)C(=O)[C@H]2CC(=O)NCc1cccs1	-5.6	/	/	/	/	/
COc1ccccc1-c1cc(C(=O)NCc2ccccc2)no1	2.6	-7.9%	i	6.4%	1.5	i
Cc1nc2cc(C(=O)N3c4ccccc4CC3C)ccc2s1 (centres undefined)	-3.2	-16.2%	?	27.8%	1.9	20.6µM*
CC(=O)c1cccc(NS(=O)(=O)c2ccc3[nH]c4c(c3c2)CCCCC4)c1	-1.2	-17.6%	i	16.4µM*	/	?
CC(=O)N1CCc2cc(S(=O)(=O)NC3CCCc4ccccc43)ccc21 (centres undefined)	-1.0	-7.7%	?	6.31µM*	24.5	i
CCC1CCCCN1C(=O)COC(=O)c1cc(=O)[nH]c2ccccc12 (centres undefined)	3.5	-15.8%	18.4µM*	-2.7%	-8.8	i
O=C(Nc1ccc(F)c(F)c1)c1cc(S(=O)(=O)N2CCN(c3ccccn3)CC2)ccc1F	1.8	-15.2%	10.3µM*	?	7.3	i
COc1cc(OC)cc(C(=O)NCCCCCCNC(=O)c2cc(OC)cc(OC)c2)c1	-5.5	7.5%	18.4µM*	1.4%	-1.7	i
CCNc1nc(C#N)nc(NCC)n1	/	-12.0%	i	-3.9%	-13.7	i
CSc1nc(N)nc(SCC(=O)C(C)(C)C)c1C#N	12.1	12.9%	i	19.7%	-21.0	i
O=C(CCCN1CCN(c2ccccc2)CC1)c1ccc(F)cc1	-4.4	/	i	/	/	i
CC(C)OP(=O)(Nc1cccc2ccccc12)OC(C)C	-0.1	-8.6%	i	8.1%	32.4	i
Cc1ccc(S(=O)(=O)N2CCN(Cc3cc4c(cc3Br)OCCO4)CC2)cc1	-1.1	-2.4%	i	?	9.6	3.66µM*
CSc1nn(Cc2ccc(F)cc2)c(N)c1S(=O)(=O)c1ccc(Cl)cc1	-0.6	-1.8%	?	?	/	?
CC(C)S(=O)(=O)c1oc(-c2ccc(F)cc2)nc1S(=O)(=O)c1ccccc1	46.8	?	/	?	/	/
Clc1cccc(Cl)c1CSc1nnc(CN2CCOCC2)n1-c1ccccc1	-15.0	-1.5%	i	-16.7%	-9.8	i
COc1ccc(CC(=O)NCCc2csc(-c3ccc(Cl)cc3)n2)cc1	5.4	4.5%	0.92µM*	/	/	i
COc1ccc2nc(N/C(N)=N/S(C)(=O)=O)nc(C)c2c1	-2.1	-0.1%	2.06µM*	-0.3%	17.1	8.2µM*
Cc1ccc(-n2[nH]c(C)c(C=Nc3ccc4[nH]c(=O)[nH]c4c3)c2=O)cc1C	-5.7	?	?	/	-18.6	?
Cc1snc(SCC(=O)c2ccc(Cl)cc2)c1C#N	3.3	-4.8%	20.6µM*	1.7%	8.0	i
CC1(C(=O)NCc2ccccc2)Cc2c(-c3cccc(C(N)=O)c3)ccnc2O1 (centres undefined)	-1.1	/	i	/	/	6.51µM*
CCCCN(CCCC)S(=O)(=O)c1ccc(N2CCCC2=O)c([N+](=O)[O-])c1	0.3	-0.2%	?	-16.0%	3.5	i
COc1ccc(C(=O)/C=C/C(=O)N(Cc2ccc3c(c2)OCO3)C(C(=O)NC2CCCCC2)c2ccncc2)c(O)c1 (centres undefined)	0.0	6.5%	2.06µM*	4.3%	15.9	?
CC(=O)c1ccc(-c2ccc([C@H]3[C@H]4C=CC[C@@H](C)[C@@H]4C(=O)N3Cc3ccccc3)c(F)c2)cc1	-3.6	2.1%	20.6µM*	?	12.5	?
SMILES	PI4K2A block	A549 tox	KB-V1 cytotox	Nrf2 block	Giardia kill	KB-3-1 tox
COc1ccc(-n2nc([N+](=O)[O-])c(=NCCc3cccc(C)c3)n2O)cc1	-2.8	-18.4%	i	-7.3%	-85.5*	i
Cc1cc2c(cc1C)N[C@]1(C[C@H]3CCCC(=O)N4CC[C@@H](C1)[C@@H]34)C(=NC1CCCCC1)N2	/	/	i	/	/	i
CCN(Cc1ccccc1)S(=O)(=O)c1ccc(C(=O)Nc2nnc(C)o2)cc1	-4.3	-9.6%	i	13µM*	-4.4	?
COc1ccc(CCNC(=O)C2CCCN(c3nc(C)cc(C)n3)C2)cc1 (centres undefined)	0.8	-5.3%	i	-2.0%	19.4	i
COc1cc(C(=O)Nc2ccc3oc(-c4ccccc4)nc3c2)cc(OC)c1OC	2.9	?	8.2µM*	20.6µM*	/	i
Cc1onc(-c2ccccc2Cl)c1C(=O)Nc1sc2c(c1C(N)=O)CCC(C)C2 (centres undefined)	4.4	8.7%	23.1µM*	?	5.7	?
COc1ccc(CCN(Cc2cc3cc(C)cc(C)c3nc2Cl)C(=O)C2CC2)cc1	0.5	-21.2%	?	16.4µM*	-4.5	?
CCOC(=O)Cc1csc(NC(=O)Cc2ccccc2)n1	1.8	-4.3%	?	5.7%	9.1	i
O=C(/C=C/c1ccc([N+](=O)[O-])s1)N1CCCC1	-3.8	-22.9%	?	20.6µM*	-86.9*	?
O=C(NC1CCCCN(Cc2ccc(OC(F)(F)F)cc2)C1=O)c1ccc(F)c(F)c1 (centres undefined)	-3.5	/	/	/	/	/
CC(C)Oc1ccccc1NC(=O)CSc1nc2ccccc2c(=O)n1C	-0.8	-0.2%	i	?	-10.9	?
COC[C@@H](OC(C)=O)[C@H]1OCc2ccccc2[C@@H]1/C=C/c1ccccc1	-3.8	/	/	/	/	/
Fc1ccc(-n2cc(-c3ccccc3)c3c(N4CCOCC4)ncnc32)cc1	-0.9	-15.3%	?	?	-5.8	i
Nc1ccc(-c2nc3ccc(N)cc3[nH]2)cc1	-2.2	1.4%	i	21.0%	1.4	i
CC1(C)S[C@@H]2[C@H](NC(=O)Cc3ccccc3)C(=O)N2[C@H]1C(=O)O (tested in a mixture with another compound)	-1.8	/	/	/	/	/
CC1(C(=O)NCc2ccco2)Cc2c(-c3cccc(C(N)=O)c3)ccnc2O1 (centres undefined)	0.3	/	i	/	/	10.3µM*
COc1ccc(C(=O)CC2(O)C(=O)N(Cc3cccc(C(F)(F)F)c3)c3ccccc32)cc1 (centres undefined)	6.6	-10.8%	14.6µM*	?	/	?
Cc1ccc(-c2nc3ccccn3c2C=O)cc1	1.1	-2.6%	?	?	-23.2	i
